Our source for the growth values is PubChem BioAssay (NCI).

Test systems include NCI-H23 lung; NCI-H226 lung; NCI-H322M lung; HOP-62 NSCLC; NCI-H460 lung; HOP-92 NSCLC; NCI-H522 lung; A549/ATCC NSCLC; 786-0 renal; COLO 205 colon.
Holding throughout (assay): NCI-60 one-dose screen, 48 h (100 = growth as untreated, 0 = no growth, -100 = all killed)
Details in all cases: 10 µM unless noted

Compounds without any hit were thinned out: in the full panel of roughly 83,000, 20% have a hit.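 In brief: 96-well plates, 48 h treatment, single concentration, percent growth endpoint.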 Values without a mark were called inactive. Calls of active or inactive are those of the source. Rule for the calls: active = growth percent below 10; inactive = the rest.

For the compound `CCOCC(O)(c1ccc(Cl)cc1)c1ccc(Cl)cc1`, the growth in the assay on NCI-H23 lung was 95.1%; in the assay on NCI-H226 lung, 113%; in the assay with NCI-H322M lung it was 93.9%; in the assay with HOP-62 NSCLC, 115%; in the assay on NCI-H460 lung, 107%; in the assay with HOP-92 NSCLC, 107%. The growth was 89.4% with NCI-H522 lung, 83.2% with A549/ATCC NSCLC, 104% with 786-0 renal and 111% in the assay with COLO 205 colon.

With `COc1ccc2c(c1)CCCC21C(=O)Nc2c(Cl)cccc21` (stereo not given), the growth is 86% with NCI-H23 lung; 85.9% in the assay with NCI-H226 lung; 88.1% in the assay with NCI-H322M lung; 55.7% in the assay on HOP-62 NSCLC; 94.4% with NCI-H460 lung; 72.3% in the assay on HOP-92 NSCLC. In addition, the growth is 27.7% in the assay with NCI-H522 lung, 68.7% in the assay on A549/ATCC NSCLC, 78.9% in the assay with 786-0 renal and 80.6% in the assay with COLO 205 colon.

`CN(C)CCOc1nc2c3cccnc3cc(-c3cccc(Cl)c3)c2c2ncccc12`: the growth with NCI-H23 lung is 31.2%; with NCI-H226 lung, 40.5%; in the assay with NCI-H322M lung, 44.9%; in the assay on HOP-62 NSCLC, 44.4%; with NCI-H460 lung, -49.8% (active); in the assay on HOP-92 NSCLC, 42.7%. The growth in the assay on NCI-H522 lung is 34.1%; in the assay on A549/ATCC NSCLC, 22%; in the assay with 786-0 renal, 21.8%; with COLO 205 colon it was -65.4% (active).

On to `c1ccc(-c2[nH]c3ccccc3c2-c2ccccc2)cc1`, for which the growth with NCI-H23 lung was 82%; in the assay on NCI-H226 lung, 91.4%; with NCI-H322M lung, 82.2%; with HOP-62 NSCLC, 90%; with NCI-H460 lung, 82.5%; in the assay with HOP-92 NSCLC, 8.71% (active). The growth was 91.8% in the assay with NCI-H522 lung, 84.5% with A549/ATCC NSCLC, 83.9% with 786-0 renal and 107% in the assay with COLO 205 colon.

Take `CCN1CCN(Cc2ccc(NC(=O)c3nc4ccc5[nH]ncc5c4c4c3CCCC4)cc2C(F)(F)F)CC1`: the growth in the assay with NCI-H23 lung is 74.6%; with NCI-H226 lung, 60.3%; in the assay on NCI-H322M lung, 2.39% (active); in the assay with HOP-62 NSCLC, -29.8% (active); in the assay on NCI-H460 lung, -73.4% (active); with HOP-92 NSCLC, 44.9%. Also, the growth was -76.9% (active) in the assay on NCI-H522 lung, 6.07% (active) with A549/ATCC NSCLC, -88.6% (active) in the assay on 786-0 renal and -76.7% (active) in the assay on COLO 205 colon.

For the compound `Clc1cc(Br)ccc1-c1ccc(CNCC2CCNCC2)o1`, the growth in the assay with NCI-H23 lung was 69.6%; with NCI-H226 lung it was 48.4%; in the assay with NCI-H322M lung, 60.2%; with HOP-62 NSCLC it was 41%; in the assay on NCI-H460 lung it was 9.35% (active); in the assay on HOP-92 NSCLC it was 56.3%. Moreover, the growth is 55.3% in the assay on NCI-H522 lung, 17% in the assay with A549/ATCC NSCLC, 42.3% in the assay on 786-0 renal and 27.9% in the assay with COLO 205 colon.

Turning to `O=C(Nc1ccc(Cl)c(C(F)(F)F)c1)c1ccc(Nc2ccc(Cl)nn2)cc1`, the growth in the assay with NCI-H23 lung is 48.4%; with NCI-H226 lung, 84.2%; in the assay with NCI-H322M lung, 92.9%; with HOP-62 NSCLC it was 86.1%; in the assay with NCI-H460 lung it was 74%; in the assay with HOP-92 NSCLC, 82.8%. The growth with NCI-H522 lung was 62%; with A549/ATCC NSCLC, 44.3%; with 786-0 renal, 50.9%; in the assay on COLO 205 colon, 81.6%.

For `COc1cc2c(cc1I)-c1c(cc(OC)c(OC)c1OC)CC[C@@H]2NC(C)=O`, the growth was 4.9% (active) in the assay with NCI-H23 lung; 33.6% in the assay on NCI-H226 lung; 61.6% with NCI-H322M lung; 14.7% with HOP-62 NSCLC; 1.44% (active) in the assay with NCI-H460 lung; 43.7% in the assay on HOP-92 NSCLC. For the same compound, the growth with NCI-H522 lung is -22.3% (active); in the assay on A549/ATCC NSCLC, 28.3%; in the assay on 786-0 renal it was 16.4%; in the assay with COLO 205 colon, -52.8% (active).

`CCOC(=O)c1ccc(NC(=O)NC2=NCCS2)cc1`: the growth with NCI-H23 lung was 18.4%; in the assay on NCI-H226 lung, 13.5%; in the assay on NCI-H322M lung, 77.7%; in the assay on HOP-62 NSCLC it was 35.7%; in the assay with NCI-H460 lung it was 19.5%; with HOP-92 NSCLC, 73.6%. Besides, the growth in the assay with NCI-H522 lung was 20.8%; with A549/ATCC NSCLC it was 22.5%; in the assay on 786-0 renal, 33.8%; in the assay on COLO 205 colon, 103%.

For the compound `Cc1cc(C)c([O-])c(CN(C)CCN(C)Cc2cc(C)cc(C)c2[O-])c1.O=C([O-])c1cccc(C(=O)[O-])n1.[Ti+4]`, the growth in the assay with NCI-H23 lung was 10.4%; with NCI-H226 lung, 31%; with NCI-H322M lung, 8.44% (active); in the assay on HOP-62 NSCLC it was 12.5%; with NCI-H460 lung it was -68.7% (active); in the assay on HOP-92 NSCLC it was -53.1% (active). Also, the growth was -47% (active) with NCI-H522 lung, 23.3% in the assay on A549/ATCC NSCLC, 11.9% with 786-0 renal and 2.03% (active) with COLO 205 colon.

Consider `CC(=O)c1ccc(Nc2nc(Cl)nc(Oc3c(Cl)cccc3Cl)n2)cc1`, for which the growth with NCI-H23 lung was 92.3%; in the assay on NCI-H226 lung it was 74.9%; in the assay on NCI-H322M lung, 104%; with HOP-62 NSCLC it was 101%; in the assay with NCI-H460 lung it was 79.9%; in the assay with HOP-92 NSCLC it was 81.2%. The growth was 64.4% with NCI-H522 lung, 83.8% in the assay on A549/ATCC NSCLC, 100% with 786-0 renal and 99.7% in the assay with COLO 205 colon.

For the compound `O=C(CCc1nc2sc3c(c2c(=O)[nH]1)CCC3)NCc1cn(-c2ccccc2)nc1-c1ccccc1`, the growth is 66.2% with NCI-H23 lung; 92.2% in the assay with NCI-H226 lung; 92.8% with NCI-H322M lung; 80.8% with HOP-62 NSCLC; 1.28% (active) with NCI-H460 lung; 95.9% in the assay with HOP-92 NSCLC. The growth in the assay with NCI-H522 lung is 78.9%; with A549/ATCC NSCLC it was 16.5%; in the assay with 786-0 renal, 98.4%; in the assay on COLO 205 colon, 75.7%.

Take `Oc1c(C(c2ccc(F)cc2)N2CCCCC2)ccc2cncnc12` (stereo not given): the growth in the assay on NCI-H23 lung was 16.1%; in the assay on NCI-H226 lung, -0.0481% (active); with NCI-H322M lung, 19.4%; in the assay on HOP-62 NSCLC it was 11.6%; in the assay on NCI-H460 lung, 4.38% (active); with HOP-92 NSCLC, -14.4% (active). Also, the growth is 4.34% (active) in the assay with NCI-H522 lung, 5.08% (active) in the assay on A549/ATCC NSCLC, 23.1% in the assay with 786-0 renal and -30.1% (active) with COLO 205 colon.
